Data reported in PubChem BioAssay AID1852 (Sanford-Burnham Center for Chemical Genomics, 2009).
The campaign covered roughly 2,500 compounds. About 1,100 (44%) were called active.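 The calls were made as follows: active = inhibition above 50% at 4 µM in the single-point screen; inactive = inhibition of 50% or less.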 So high a share suggests a set chosen from earlier hits. Some of the results follow.

Assay: TNF-a-driven NF-kB reporter inhibitors, primary screen, selectivity assay for NOD1/NOD2 signaling inhibitor project, cell-based, HEK293T NF-kB-Luc, luminescence (AID 1852)
Conditions: TNF-a induced, 14 h, at 4 µM, hits give high values

SMILES | inhibition
CC(C)(C)c1ccc(S(=O)(=O)/N=C2\C=C(NS(=O)(=O)c3ccccc3)C(=O)c3ccccc32)cc1 | 96.3% (active)
O=C(O)CSc1ncnc2sc3c(c12)CCCC3 | 31.1% (inactive)
Oc1ccc(Cl)cc1/C=C/c1ccc2cccc(O)c2n1 | 8.6% (inactive)
O=C(NNC(=O)c1cc(-c2ccccc2)nn1-c1ccccc1)c1ccccc1 | 11.9% (inactive)
N#Cc1c(-c2ccccc2)nc(SCc2cccc(C(F)(F)F)c2)[nH]c1=O | -14.5% (inactive)
Cc1ccc(C(=O)NC2CCCc3c2cnn3-c2ccc(F)cc2F)cn1 (stereo unspecified) | 71.6% (active)
CCOC(=O)C1CCN(C(=O)Cn2cnc3sc(C)c(S(=O)(=O)N4CCC(C)CC4)c3c2=O)CC1 | 55.3% (active)
C/C(=N\NC(=O)c1ccc(-c2ccccc2)cc1)C1C(=O)c2ccccc2C1=O | 93.6% (active)
CCN1/C(=C/c2cc[n+](C)cc2)C=Cc2cc(C)ccc21 | 66% (active)
COc1cc(OC)cc(C(=O)Nc2nc(-c3ccccc3)c(-c3ccccc3)o2)c1 | 78.7% (active)
CC1CCCCN1S(=O)(=O)c1ccc(C(=O)Nc2nnc(-c3ccccc3Cl)o2)cc1 (stereo unspecified) | 97.2% (active)
COc1ccc(C)cc1S(=O)(=O)N1CCN(C(=O)c2ncoc2-c2ccc(F)cc2)CC1 | 14.4% (inactive)
COc1ccc(CS(=O)/C(Cl)=C(/Cl)C(=O)Nc2ccc(OC)nc2)cc1 (stereo unspecified) | 101% (active)
C/C(=N\NC(=O)c1ccc(F)cc1)c1ccccn1 | 106% (active)
COc1ccc(/C=C/c2cc(-c3ccc(C)cc3)o[n+]2C)cc1 | 30.9% (inactive)
Cc1cc(C(=O)CN2C(=O)c3ccccc3S2(=O)=O)c(C)n1CC1CCCO1 (stereo unspecified) | 96.8% (active)
C(=N\c1ncnc2sccc12)/NOCc1ccccc1 | 28.6% (inactive)
Cc1nn(C(C)(C)C)c(C)c1/C=N/OC(=O)Nc1ccc(Cl)cc1 | 71.3% (active)
c1ccc(CC2CCN(c3ncnc4sccc34)CC2)cc1 | 42.7% (inactive)
Cc1ccc(S(=O)(=O)N(C)C)cc1NC(=O)COC(=O)/C=C/c1cnc2ccccc2n1 | 12% (inactive)
CCc1nc(SCC(=O)N2c3ccccc3CC2C)c2c(C)c(C)sc2n1 (stereo unspecified) | -10% (inactive)
Cc1nnc(Sc2nc3ccccc3o2)c2ccccc12 | 45.3% (inactive)
O=C(Cn1ncc(Cl)c(Cl)c1=O)c1ccc(Cl)cc1 | 75.4% (active)

SMILES | inhibition
O=C(COc1ccc2c(-c3ccccc3)cc(=O)oc2c1)Nc1ccc(CCO)cc1 | 44.2% (inactive)
O=C(Oc1c(Cl)cc(Cl)c2cccnc12)c1ccco1 | 106% (active)
O=C(CCl)N(Cc1cc(=O)[nH]c2ccccc12)c1ccccc1 | 99.9% (active)
Cc1cc(C=O)c(C)n1-c1ccc(N2CCCCC2)c([N+](=O)[O-])c1 | 47.6% (inactive)
Cc1ccc(C(=O)Sc2cccccc2=O)cc1 | 103% (active)
COc1cc(Cl)c(C)cc1NC(=O)CN(C)Cc1cccc(OC)c1OC | 57.5% (active)
COC(CNC(=O)c1c[nH]c2ccc(S(=O)(=O)N3CCOCC3)cc2c1=O)OC | 9.8% (inactive)
C/C(=N\NC(=O)c1ccc(Cl)cc1)c1ccccn1 | 103% (active)
N/C(=N\OC(=O)c1cccc2ccccc12)c1ccc(Br)cc1 | -0.8% (inactive)
COc1cccc(NC(=O)c2oc3ccc(S(=O)(=O)N4CCOCC4)cc3c2C)c1 | -31.8% (inactive)
COC(=O)c1scc(S(=O)(=O)C(C)C)c1N/N=C(\C#N)C(=O)c1ccc(Cl)cc1 | 27.4% (inactive)
COc1ccc(-c2csc(NC(=O)c3ccccc3NS(=O)(=O)c3ccc(F)c(F)c3)n2)cc1 | 82.3% (active)
Cc1c(C(=O)Nc2nonc2-c2ccc(F)cc2)oc2ccc(F)cc12 | 77.4% (active)
COc1cc(/C=N/NC(=O)c2ccc(-c3ccccc3)cc2)cc(OC)c1OC | 63.8% (active)
Cc1csc2c(N3CCN(C(=O)Nc4ccc(Cl)c(Cl)c4)CC3)ncnc12 | 52.5% (active)
CC(=O)c1c(C)[nH]c(C(=O)OCC(=O)Nc2ccc(C)cc2[N+](=O)[O-])c1C | 79.4% (active)
COCCN(Cc1ccccc1)C(=O)c1cc(-c2ccc(OC)c(OC)c2)nc2ccccc12 | 20% (inactive)
CS(=O)(=O)Nc1ccccc1C(=O)Nc1cc(Cl)cc(Cl)c1 | 74.6% (active)
O=C(Nc1nnc(-c2ccccc2Cl)o1)c1ccc(S(=O)(=O)N2CCCCCC2)cc1 | 93.9% (active)
CC(C)(C)NC(=S)N/N=C/c1cc(Br)c(O)c(Br)c1 | 34.5% (inactive)
Cc1nc2ccc(NC(=O)CCS(=O)(=O)c3ccccc3)cc2s1 | -1.1% (inactive)
O=C1CCN(CCc2ccccc2)CCN1CCOc1ccccc1 | -6.2% (inactive)
Cc1ccc(S(=O)(=O)Nc2nc3ccccc3nc2Nc2cccc(S(=O)(=O)N3CCCC3)c2)cc1 | 71% (active)

SMILES | inhibition
CCNC(=O)/C(C#N)=C/c1c(N2CCN(c3cccc(Cl)c3)CC2)nc2c(C)cccn2c1=O | -19.8% (inactive)
CCCCN(c1ccccc1)c1ncnc(N)c1[N+](=O)[O-] | 83.7% (active)
Cc1ccc(/C=C2/SC(=S)N(CCCC(=O)Nc3ccc(O)cc3)C2=O)cc1 | -26% (inactive)
CC1Sc2ccc(S(=O)(=O)CCC(=O)N3CCN(c4ccccc4F)CC3)cc2NC1=O (stereo unspecified) | 39.3% (inactive)
NS(=O)(=O)c1ccc(Sc2nc3ccccc3s2)c([N+](=O)[O-])c1 | 35.3% (inactive)
Cc1ccc(S(=O)(=O)CC#CCOC(=O)c2ccc([N+](=O)[O-])cc2)cc1 | 91.4% (active)
Cc1ccccc1/C=C1\Sc2ccc(C(=O)N3CCN(c4ccccn4)CC3)cc2N(C)C1=O | 22.2% (inactive)
COc1ccc(NC(=O)c2cc(N3C(=O)C4C5CCC(C5)C4C3=O)ccc2Cl)c(OC)c1 (stereo unspecified) | 30.6% (inactive)
COc1ccc(-n2cnc3c(sc4nc(N5CCOCC5)c5c(c43)CCCC5)c2=O)cc1 | 46.4% (inactive)
COc1ccc(NC(=O)CSc2ccc(-c3cccs3)nn2)c(OC)c1 | 72.8% (active)
O=C(c1ccc(Cn2c(=S)[nH]c3cc4c(cc3c2=O)OCO4)cc1)N1CCN(c2ncccn2)CC1 | 59.2% (active)
Cc1cccc2cc3c(N)c(C(=O)Nc4ccc(N5CCOCC5)cc4)sc3nc12 | 36.4% (inactive)
CC1=NN(c2ccc(Cl)cc2)C(=O)C1C(c1ccccc1O)c1c(C)[nH]n(-c2ccc(Cl)cc2)c1=O (stereo unspecified) | -30.7% (inactive)
Cc1cc(Cl)c(S(=O)(=O)N2CCN(c3ccc(F)cc3)CC2)cc1OCC(=O)NC1CCCCC1 | 69.7% (active)
Cc1ccc(S(=O)(=O)Nc2ccc(O)c3ccccc23)c(C)c1 | 92.3% (active)
C/C(=N\NC(=O)c1cc2ccccc2cc1O)c1cc2ccccc2o1 | 105% (active)
CC(=O)c1ccc(N2CCN(C(=S)Nc3ccc(Oc4ccccc4)cc3)CC2)cc1 | 41.5% (inactive)
COC(=O)C1CCN(C(=O)C2CCN(C(=O)[C@@H](NS(=O)(=O)c3ccc(C)cc3)C(C)C)CC2)CC1 | 15.9% (inactive)
COc1ccccc1N1CCN(C(=O)c2sc3ncnc(N4CCN(c5ccccn5)CC4)c3c2C)CC1 | -30.1% (inactive)
O=[N+]([O-])c1ccc(O)c(Nc2ncnc3ccccc23)c1 | 4.9% (inactive)
Cc1c(C)n(Cc2ccccc2)c2ncnc(Cl)c12 | 42.6% (inactive)
Cc1csc(NC(=O)c2cc([N+](=O)[O-])cc([N+](=O)[O-])c2)n1 | -6.5% (inactive)
O=C(Nc1ccc(N2CCN(Cc3ccccc3F)CC2)cc1)c1ccc([N+](=O)[O-])o1 | 20% (inactive)

SMILES | inhibition
Nc1nc(CCl)nc(Nc2ccc3ccccc3c2)n1 | -13.4% (inactive)
CC1=NNC(=O)/C1=C\c1cn(-c2ccccc2)nc1-c1cccs1 | -42.7% (inactive)
Cc1ccc(NC(=O)CSc2ncnc3ccccc23)cc1S(=O)(=O)N1CCOCC1 | 39.8% (inactive)
O=C(CCl)Nc1ccccc1C(=O)NCc1ccccc1 | -4% (inactive)
Oc1nc(Nc2ccc(Cl)cc2Cl)sc1/C=C1\C=Nc2ccccc21 | 5.6% (inactive)
CC1(c2ccccc2)CC(C)(C)N2C(=O)/C(=C3\SC(=S)NC3=O)c3cccc1c32 (stereo unspecified) | 84.3% (active)
Cn1cc(C(=O)CCl)c2ccccc21 | 77.1% (active)
COc1cc(-c2n[nH]c(=S)n2-c2ccc(C)cc2)cc(OC)c1OC | 2.4% (inactive)
COc1ccc2c(c1)c(C(C)=O)c(C)n2CCc1ccccc1 | 53.2% (active)
COc1ccc(OC)c(Nc2nc(N)nc(CCl)n2)c1 | 54.9% (active)
Cc1ccc(S(=O)(=O)Nc2cc(C)c(O)cc2C)cc1 | 29.5% (inactive)
Cc1cc2nc(-c3ccc(SCc4ccccn4)nc3)[nH]c2cc1C | 78.5% (active)
CN(c1ccccc1)S(=O)(=O)c1ccc(C(=O)Nc2nnc(-c3ccc(F)cc3)o2)cc1 | 95% (active)
COc1cc(/C=C2/CCc3ccccc3C2=O)cc(OC)c1OC | -23.8% (inactive)
O=C(Nc1ccc(F)c([N+](=O)[O-])c1)c1cccs1 | 4.2% (inactive)
CCOc1ccc(-n2c(C)c(C(C)=O)c3cc(O)ccc32)cc1 | 40.7% (inactive)
CC(=O)NCCC(=O)N1CCc2c([nH]c3ccccc23)C1c1cccc(Cl)c1 (stereo unspecified) | 6.2% (inactive)
N#C/C(=C(/O)COC(=O)COc1ccc(Cl)cc1)c1nc2ccccc2[nH]1 | 108% (active)
O=C(OCn1ncc(Br)c(Br)c1=O)c1c(F)cccc1F | 82.5% (active)
O=C(/C(=C/c1cccc(Cl)c1)c1nc2ccccc2[nH]1)c1ccccc1 | 31.9% (inactive)
O=C(Nc1ccc2nc3n(c(=O)c2c1)CCCCC3)c1cc([N+](=O)[O-])ccc1F | 37.4% (inactive)
COc1cc(SC)ccc1C(=O)Nc1nc2ccccc2[nH]1 | 103% (active)
